From PubChem BioAssay
Sampled rows, rich in hits. Any-hit rate of the full collection: about 11%.
HTT ATP protect: protects HTT-Q103 PC12 cells, measured by ATP; PC12 HTT-Q103 induced, cytoprotection, ATP luminescence, 40 h; Potency, µM (series often up to 56.4 µM), for inactives: cytoprotection (ATP increase), actives largely listed as activators; 0.14% of 230,000 active; AID 1471; also: potency is read from the fitted curve at half-maximal effect; % of control where 0% means no effect; nearly all actives have a fitted effect of over 45% in size
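Cells were plated at 1500 per well in phenol red-free DMEM with 5% equine and 5% calf serum. Tebufenozide (100 nM final) and compounds were added, then ATPlite reagent, and luminescence was read.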
ALDH1A1 block: ALDH1A1 (human) enzyme inhibition; Potency, µM (series often up to 75.3 µM), inactives show top-dose activity, negative = inhibition, most hits filed as inhibitors; P00352; 7.3% of 220,000 active; Purified ALDH1A1, NADH fluorescence, propionaldehyde substrate; active = well fitted inhibition curve with a large enough effect, not every such curve was filed as active; inconclusive = small, poorly fitted or top-dose-only effect, or another doubt; inactive = no such curve, though single readings can be large or run the other way;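 also: potency is read from the fitted curve at half-maximal effect; plate controls were no enzyme wells and a reference inhibitor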
HPGD inh: HPGD (human) dehydrogenase inhibition. P15428. 4.3% of 150,000 active. purified HPGD, NADH fluorescence kinetic, PGE2 substrate. Potency, µM, for the others: at the top dose activity change, negative = inhibition, most hits filed as inhibitors; active = well fitted inhibition curve with a large enough effect, not every such curve was filed as active; inconclusive = small, poorly fitted or top-dose-only effect, or another doubt; inactive = no such curve, though single readings can be large or run the other way; also: potency is read from the fitted curve at half-maximal effect; % is scaled to controls: 0 for no effect and ±100 for the full control effect
Target sequence (P15428 whole entry, looked up): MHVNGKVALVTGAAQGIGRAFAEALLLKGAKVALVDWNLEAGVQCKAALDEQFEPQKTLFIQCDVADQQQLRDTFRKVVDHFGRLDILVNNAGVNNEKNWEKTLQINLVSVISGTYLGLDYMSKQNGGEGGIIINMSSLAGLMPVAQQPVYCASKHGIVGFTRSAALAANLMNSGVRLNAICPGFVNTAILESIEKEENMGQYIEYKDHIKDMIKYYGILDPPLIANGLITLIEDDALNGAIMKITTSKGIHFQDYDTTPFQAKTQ
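NADH formation kinetics: reaction with 30 uM PGE2 and 1 mM NAD+ (final), 20 nM enzyme, Tris-HCl pH 8 with Tween 20, after 15 min compound preincubation at room temperature. Fluorescence change, last versus first of five reads.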
RGS12 GoLoco inh: inhibitors of human Gai1-RGS12 GoLoco interaction (red fluorophore); P63096; 0.44% of 230,000 active; Gai1:RGS12 GoLoco peptide FP, rhodamine, 10 min; Potency, µM (highest dose often 61.6 µM), inactives show at the highest dose activity, negative = inhibition, actives largely listed as inhibitors; active = well fitted inhibition curve with a large enough effect, not every such curve was filed as active; inactive = no such curve, though single readings can be large or run the other way; also: potency is read from the fitted curve at half-maximal effect; % is scaled to controls: 0 for no effect and ±100 for the full control effect; nearly all actives have a fitted effect of over 30% in size
Target sequence (P63096 whole entry, looked up): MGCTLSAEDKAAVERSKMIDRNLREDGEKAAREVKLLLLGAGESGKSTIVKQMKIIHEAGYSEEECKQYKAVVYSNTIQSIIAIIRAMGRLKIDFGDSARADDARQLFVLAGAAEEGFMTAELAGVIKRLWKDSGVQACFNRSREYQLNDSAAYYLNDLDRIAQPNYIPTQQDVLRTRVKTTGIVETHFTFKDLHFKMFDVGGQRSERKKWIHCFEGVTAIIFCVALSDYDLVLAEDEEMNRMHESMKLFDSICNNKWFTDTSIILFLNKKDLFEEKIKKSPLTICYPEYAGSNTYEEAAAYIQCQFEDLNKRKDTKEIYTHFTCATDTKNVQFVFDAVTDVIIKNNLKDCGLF
HttQ103 aggreg: reduces HttQ103-GFP aggregates in PC12 cells | AID 1688 | PC12 HttQ103-GFP aggregates, Acumen cytometry, 40 h | Potency, µM (series often up to 46.1 µM), for the others: at the top dose activity change, negative = inhibition, actives largely listed as inhibitors | 1.1% of 220,000 active; also: potency is read from the fitted curve at half-maximal effect; % is scaled to controls: 0 for no effect and ±100 for the full control effect; nearly all actives have a fitted effect of over 60% in size
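Steps: seed 1500 PC12 HTTQ103-GFP cells/well; add tebufenozide, 100 nM final; add compound titration; add ATPLite reagent; quantify GFP aggregates by laser scanning cytometry.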
PNC inhibitor: inhibitors of perinucleolar compartment assembly; PC3M PTB-GFP, PNC prevalence imaging, 16 h; active compounds read low; activity change (PNC), negative = inhibition, % at 10 µM; 3.1% of 140,000 active; AID 2417;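 active = readout at or below -70, meaning at least 70% loss of cells showing the perinucleolar compartment, a nuclear body marking cancer cells; inconclusive = readout between -30 and a set limit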;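 also: plate controls were DMSO wells for no effect and camptothecin positive control wells for full effect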
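Compounds are pinned in duplicate onto adhered PC3M cells stably expressing GFP-tagged PTB and incubated 16 h at 37 C. Cells are then fixed, nuclei stained with Hoechst, and PNC-positive cells counted.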
The depositor's hits bear a star; ? = inconclusive; nt = not tested or not shown; [ ] = another dose, or the depositor's remark. Unless noted, calls follow the shape of the dose curve; as a rule, active = well fitted curve in the direction sought with a large enough effect; inconclusive = small, poorly fitted or top-dose-only effect, or another doubt; inactive = no such curve, though single readings can be large; an effect the other way counts as inactive or inconclusive.

SMILES | HTT ATP protect | ALDH1A1 block | HPGD inh | RGS12 GoLoco inh | HttQ103 aggreg | PNC inhibitor
C/C(=N\NC(=O)C(C)Oc1ccc([N+](=O)[O-])cc1)c1ccccn1 (stereo not given) | -71% | -2% | -3% | -2% | 10µM* | 100
CC(C)c1cc(NC(=O)CCl)on1 | 9%[10 µM] | 1.6µM* | nt | -2% | 8% | nt
Cc1ccc[n+](CC(=O)Nc2ccc([N+](=O)[O-])cc2Cl)c1 | 4%[10 µM] | 16µM* | -17% | 3% | 1% | ?
COC(=O)CCC(=O)NC(=S)Nc1sc(C)c(C)c1C(N)=O | nt | ? | -30% | -7% | 3% | -124*
O=C(COC(=O)C1CC2C=CC1C2)Nc1ccccc1F (stereo not given) | -3%[10 µM] | 13µM* | nt | 8% | -8% | nt
Cc1ccc2[nH]c(CN3CCC(CO)(CC4CCCCO4)CC3)c(C)c2c1 (stereo not given) | -29% | -7% | nt | 4% | ? | nt
C=CCSc1nnc(-c2sc(-c3ccccc3)nc2C)n1C | 43%[10 µM] | ? | ? | -4% | 1% | -7
COc1cc2c(cc1O)CC[C@@H]1[C@@H]2CC[C@@]2(C)[C@H](O)CC[C@H]12 | -42%[1.9 µM] | nt | nt | nt | nt | nt
CN(C)S(=O)(=O)N1CCN(S(=O)(=O)c2ccc(F)cc2)CC1 | -8% | 3% | -2% | -11% | -14% | ?
CC(C)(C)NC(=O)NC(=O)CN1CCN(c2ccccc2)CC1 | 19% | -4% | nt | -4% | -8% | nt
Cc1nc2c(c(-c3ccccc3)c1C#N)C(=O)c1ccccc1-2 | 0% | ? | -6% | 8% | 11% | 114
CCOC(=O)c1cc(NC(=O)c2ccoc2C)cc(C(=O)OCC)c1 | 7%[10 µM] | 6.3µM* | -22% | 7% | -2% | 28
Cc1cc(C(F)F)nn1CC(=O)NC1C(=O)N2C(C(=O)O)=C(CSc3nnnn3C)CSC12 (stereo not given) | -3% | -11% | nt | -6% | 10% | nt
CC(C)(C)NC(=O)CSCc1c(Cl)cccc1Cl | nt | 5% | 25µM* | -1% | -15% | ?
Cc1cc(NC(=O)CSc2nnnn2C)n(-c2ccccc2)n1 | 3% | 10% | -6% | 2% | 15%[9.22 µM] | -2
Cc1ccc2c(c1)N(CC(=O)NCC1COc3ccccc3O1)C(=O)CO2 (stereo not given) | -3% | nt | nt | nt | nt | nt
CCOC(=O)N1CCN(C(=O)CN(c2cccc(C)c2)S(=O)(=O)c2ccccc2)CC1 | 9% | -5% | 1% | 4% | -1% | 0
COc1ccc2o/c(=N\O)c(C(=O)Nc3ccccc3OC)cc2c1 | 4% | ? | 13µM* | 2% | -3% | 18
COc1ccc(CNC(=O)Cn2cnc3c(=O)n(C)c(=O)n(C)c32)cc1 | -10%[0.074 µM] | -9% | -10% | -3% | 0.63µM* | ?
COc1ccc(N=C2S/C(=C\c3cc(C)n(C)c3C)C(=O)N2CC(C)C)cc1 | -54% | 2.5µM* | -23% | 15% | 29% | 68
CCN1C(=O)c2cccc3c(S(=O)(=O)N(C(=O)c4cccnc4)c4ccc(OC)cc4)ccc1c23 | nt | ? | ? | -5% | 0% | ?
COc1ccc(CCNC(=O)C(=O)NCc2ccc(C(C)C)cc2)cc1OC | 0% | 0.79µM* | -19% | -1% | 14% | -3
Cc1ccc(-n2nnc(-c3nccn3C)n2)cc1 | -57%[10 µM] | 6% | nt | -6% | -13%[9.22 µM] | nt
CCN=C1SC(C(=O)Nc2cccc(C(=O)O)c2)CC(=O)N1CC (stereo not given) | -14%[10 µM] | 7% | -12% | -8% | 14% | 38
COc1cccc(CN2CCCC(C(=O)c3ccc4c(c3)OCO4)C2)c1O (stereo not given) | 36%[10 µM] | 4% | nt | 14% | -7%[9.22 µM] | nt
SMILES | HTT ATP protect | ALDH1A1 block | HPGD inh | RGS12 GoLoco inh | HttQ103 aggreg | PNC inhibitor
CC(C)=NOCc1ccc(-c2cc(-c3ccccc3)no2)cc1 | -13%[10 µM] | 1%[13.5 µM] | nt | nt | nt | nt
O=C(C(Cc1ccccc1)n1cccc1)N1CCN(c2ccccc2)CC1 (stereo not given) | -38% | -8% | -11% | 12% | ? | -4
CN(C(=O)COc1ccc(S(=O)(=O)N2CCOCC2)cc1[N+](=O)[O-])C1CCS(=O)(=O)C1 (stereo not given) | -1%[10 µM] | 13µM* | nt | 9% | 1%[9.22 µM] | nt
CS(=O)(=O)N1CCN(c2ncnc3c2cnn3-c2ccccc2)CC1 | 10%[10 µM] | ? | nt | 9% | -8%[9.22 µM] | nt
CC(C)(C)OC(=O)N1CC2Cc3[nH]c(=O)ccc3C(C2)C1 (stereo not given) | 11% | 2% | -28% | 4% | 19% | 18
CN(C)CCCN1C(=O)C(=O)/C(=C(/O)c2ccc(S(=O)(=O)N(C)C)cc2)C1c1ccncc1 (stereo not given) | nt | 25µM* | -9% | nt | nt | nt
Nc1ccc2c(c1)C(=O)C(=O)c1ccccc1-2 | -99%[10 µM] | 2.2µM* | 2.2µM* | -64% | 0.79µM* | -81*
O=Cc1ccccc1Cl | -46% | 9% | -7% | -4% | nt | nt
Cc1c(Cl)cccc1NC(=O)CNc1ccccc1F | 21%[10 µM] | 10µM* | nt | nt | 5% | -17
O=c1[nH]ccc2c(O)cccc12 | -14%[1.9 µM] | ? | ? | 5% | nt | nt
CCOC(=O)CNc1c(-c2ccccc2)nc2ccc(Cl)cn12 | 1% | ? | ? | 36% | 6% | 66
COc1ccccc1N1C(=O)C2C(c3ccccc3F)NN(C(=O)c3ccc(C)cc3)C2C1=O (stereo not given) | nt | 8% | ? | -16% | 5% | 37
COc1ccc(Cc2nn3c(-c4ccccc4OC)nnc3s2)cc1 | -11% | 11µM* | 28µM* | 8% | ? | -4
COc1ccccc1NC(=O)CN(Cc1ccco1)C(=O)c1ccc(=O)[nH]c1 | 11%[10 µM] | nt | nt | 5% | -14%[9.22 µM] | nt
CCOC(=O)c1nc(-c2ccc(OC)c(OC)c2)no1 | -77%[10 µM] | 11% | nt | 6% | 0.63µM* | nt
Clc1ccc(Cc2nnc(-c3ccccc3Br)o2)cc1 | -13% | 10% | 20µM* | 9% | 14% | 52
O=C(NC(=S)Nc1ccc2c(c1)OCO2)c1ccc(Cl)cc1 | nt | 14µM* | -15% | -1% | -15% | 8
CC(=O)c1cc(C#N)c(Oc2ccc(F)cc2)nc1C | 11% | 0% | 1% | 1% | -7% | 7
O=C(NCCCNCc1ccccc1)c1ccncc1 | -17% | 2µM* | 2% | -1% | -3% | 1
COc1cc(/C=C2\C(=O)N(c3ccc(NC(C)=O)cc3)N=C2c2ccccc2)ccc1O | nt | ? | nt | 101% | -2% | nt
O=C(NP(=O)(N1CCOCC1)N1CCOCC1)C1=C(N2CCOCC2)/C(=C\c2ccccc2)CC1 | -4%[10 µM] | 3.5µM* | nt | 11% | 10% | nt
COc1ncc2nc(-c3cn(C)c4ccccc34)c(=O)n(Cc3ccc(F)cc3)c2n1 | 5% | 13% | -7% | 3% | nt | nt
C/C(=N/NC(=O)CSc1nc2ccccc2n1C)c1ccc(O)cc1 | -9%[10 µM] | 13µM* | nt | 6% | -14%[9.22 µM] | nt
